The source made the active and inactive calls. How the source made its calls: active means hit-call score of the fitted dose curve at least 0.9, where 1 is the maximum; inactive means score below 0.9.

From PubChem BioAssay (EPA / NIEHS) come the findings set out here.

Signal transducer and activator of transcription 3 (Homo sapiens), sequence (P40763 whole entry, looked up): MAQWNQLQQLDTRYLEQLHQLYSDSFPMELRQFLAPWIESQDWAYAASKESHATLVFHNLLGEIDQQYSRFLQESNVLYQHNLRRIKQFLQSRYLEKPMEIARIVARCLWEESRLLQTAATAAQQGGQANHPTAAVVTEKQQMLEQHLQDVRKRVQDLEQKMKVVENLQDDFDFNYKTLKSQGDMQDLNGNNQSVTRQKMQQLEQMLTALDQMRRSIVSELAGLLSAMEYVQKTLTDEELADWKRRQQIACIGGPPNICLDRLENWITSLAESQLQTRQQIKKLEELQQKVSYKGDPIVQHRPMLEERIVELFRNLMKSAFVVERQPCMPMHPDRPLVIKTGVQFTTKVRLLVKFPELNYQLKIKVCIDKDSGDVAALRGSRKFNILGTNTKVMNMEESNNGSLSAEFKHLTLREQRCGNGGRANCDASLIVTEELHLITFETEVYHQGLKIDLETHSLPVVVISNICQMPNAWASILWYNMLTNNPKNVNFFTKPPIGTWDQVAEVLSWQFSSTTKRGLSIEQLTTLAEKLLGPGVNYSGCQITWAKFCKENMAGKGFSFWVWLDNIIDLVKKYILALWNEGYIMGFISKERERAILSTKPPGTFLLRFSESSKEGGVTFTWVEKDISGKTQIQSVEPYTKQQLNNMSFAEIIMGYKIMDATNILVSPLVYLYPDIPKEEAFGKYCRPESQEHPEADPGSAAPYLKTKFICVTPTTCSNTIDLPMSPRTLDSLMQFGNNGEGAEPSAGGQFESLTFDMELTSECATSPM

The target of the first assay is Signal transducer and activator of transcription 3 (Homo sapiens) (UniProt P40763). The assay is described as follows: ATG_STAT3_CIS: Attagene CIS-FACTORIAL HepG2 Assay for human Signal Transducer and Activator of Transcription 3 (STAT3) (AID 2282963). To be noted: HepG2, Attagene cis-factorial STAT3 reporter transcription; actives raise or lower the signal. The procedure, abridged:
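HepG2 cells transiently transfected with multiple cis-element-driven reporter units report endogenous transcription factor activity. After 24 h compound exposure, reporter mRNA is measured by RT-PCR, 6-FAM labelling, HpaI digestion and capillary electrophoresis. Fitted bidirectionally versus DMSO.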
For `CC1(C)O[C@@H]2C[C@H]3[C@@H]4CCC5=CC(=O)C=C[C@]5(C)[C@@]4(F)[C@@H](O)C[C@]3(C)[C@]2(C(=O)CO)O1`, the outcome was inactive. On the same count and under the same terms, the same measure for `CCOc1ccc(N=Nc2ccc(C=Cc3ccc(N=Nc4ccc(OCC)cc4)cc3S(=O)(=O)O)c(S(=O)(=O)O)c2)cc1`: “inactive”; for `c1ccc(CN(Cc2ccccc2)Cc2ccccc2)cc1`: “inactive”; for `CC(=O)CC(=O)Nc1ccccc1`: “inactive”. Same read-out and setting: the entry for `CCNCCO` is “inactive”.

In the case of `O=CCc1ccccc1`, the call was inactive. For the compound `C=C(C)[C@H]1CC=C(C)C(=O)C1`, the compound was called inactive. On the same count and under the same terms, the entry for `CC(C)OCCO` is “inactive”; for `CC(C)CCCCCCc1ccc(OCCOCCO)cc1` it is “inactive”; for `CCc1cc(C(C)(C)C)c(O)c(C(C)(C)C)c1` it is “inactive”.

As to `CC(=O)OCCCc1ccccc1`, the result was inactive. By AC50 is commonly meant the concentration giving half of the maximal activity seen. On to `Clc1ccc(C(c2ccccc2Cl)C(Cl)Cl)cc1` (stereo unspecified), for which the AC50 was 161 µM (active). Regarding `C=CC(C)(O)CCC=C(C)C` (stereo unspecified), the compound was called inactive. Consider `Nc1c(Cl)cc(Cl)cc1[N+](=O)[O-]`, for which the compound was called inactive. On the same count and under the same terms, the entry for `C[C@H](CCC(=O)NCC(=O)O)[C@H]1CC[C@H]2[C@@H]3[C@H](O)C[C@@H]4C[C@H](O)CC[C@]4(C)[C@H]3C[C@H](O)[C@]12C` is “inactive”. As for `CCCOCCO`, the outcome was inactive. Consider `CN(C)C(=S)SC(=S)N(C)C`, for which the outcome was inactive. The same measure, in the same setting: the entry for `Cc1cc(CCC(=O)OCCOCCOCCOC(=O)CCc2cc(C)c(O)c(C(C)(C)C)c2)cc(C(C)(C)C)c1O` is “inactive”; for `CCCCCCCCCCCC(=O)OC[C@@H](O)[C@H]1OC[C@H](O)[C@H]1O` it is “inactive”. Same read-out and setting: the entry for `COC(=O)c1ccc(OC)cc1` is “inactive”; for `COC(C)(C)CCO` it is “inactive”. The same measure, in the same setting: the same measure for `CC(=O)O[C@@H]1CC2CCC1(C)C2(C)C` (stereo partly specified): “inactive”.

As for `C[C@H]1O[C@@H](O[C@H]2[C@@H](O)C[C@H](O[C@H]3[C@@H](O)C[C@H](O[C@H]4CC[C@@]5(C)[C@H](CC[C@@H]6[C@@H]5C[C@@H](O)[C@]5(C)[C@@H](C7=CC(=O)OC7)CC[C@]65O)C4)O[C@@H]3C)O[C@@H]2C)C[C@H](O)[C@@H]1O`, the AC50 was 3.54 µM (active). In the case of `CC[N+](C)(CC)CC`, the result was inactive. Same read-out and setting: the entry for `COCCOCCOCCO` is “inactive”; for `COC(C)(C)CCCC(C)CC=O` (stereo unspecified) it is “inactive”. On the same count and under the same terms, the same measure for `COc1ccc(COC(C)=O)cc1`: “inactive”; for `Cc1ccc(S(N)(=O)=O)cc1`: “inactive”; for `O=C(O)c1cc(C(=O)O)cc([N+](=O)[O-])c1`: “inactive”. With `CC(C)Nc1nc(N)nc(Cl)n1`, the result was inactive. Same read-out and setting: the same measure for `C[C@@H]1CCN(C(=O)[C@H](CCCN=C(N)N)NS(=O)(=O)c2cccc3c2NC[C@H](C)C3)[C@@H](C(=O)O)C1`: “inactive”. On the same count and under the same terms, the same measure for `CCCCCCCC/C=C\CCCCCCCC(=O)OCC`: “inactive”; for `CCOC(=O)COC(=O)c1cc(Oc2ccc(C(F)(F)F)cc2Cl)ccc1[N+](=O)[O-]`: “inactive”; for `O=C(O)c1cccnc1C(=O)O`: “inactive”.

With `O=C(Nc1ccc2c(O)c(N=Nc3ccc(N=Nc4ccc(S(=O)(=O)O)cc4)cc3)c(S(=O)(=O)O)cc2c1)c1ccccc1`, the result was inactive. Same read-out and setting: the same measure for `Cc1ncc([N+](=O)[O-])n1CCO`: “inactive”. In the case of `CCOc1ccc(NC(=O)CC(C)=O)cc1`, the compound was called inactive. The same measure, in the same setting: the same measure for `CC/C=C\CCOC(=O)CC`: “inactive”.

System in another assay: not listed separately
Kind of assay: ATG_TA_CIS: Attagene CIS-FACTORIAL HepG2 Assay for human TA Basal Promoter (AID 2282964). To be noted: HepG2 Attagene CIS-factorial TA basal promoter reporter; actives raise or lower the signal. In short, it runs like this: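 Transient MRTU transfection of HepG2 preceded 24 h compound exposure. Reporter mRNA levels were then read by RT-PCR with capillary electrophoresis, and this background-control endpoint was fitted bidirectionally to DMSO.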
With `CC1(C)O[C@@H]2C[C@H]3[C@@H]4CCC5=CC(=O)C=C[C@]5(C)[C@@]4(F)[C@@H](O)C[C@]3(C)[C@]2(C(=O)CO)O1`, the outcome was inactive. As to `CCOc1ccc(N=Nc2ccc(C=Cc3ccc(N=Nc4ccc(OCC)cc4)cc3S(=O)(=O)O)c(S(=O)(=O)O)c2)cc1`, the outcome was inactive. As for `c1ccc(CN(Cc2ccccc2)Cc2ccccc2)cc1`, the result was inactive. The same measure, in the same setting: the same measure for `CC(=O)CC(=O)Nc1ccccc1`: “inactive”; for `CCNCCO`: “inactive”. Still for that read-out and setting: the entry for `O=CCc1ccccc1` is “inactive”; for `C=C(C)[C@H]1CC=C(C)C(=O)C1` it is “inactive”. The same measure, in the same setting: the same measure for `CC(C)OCCO`: “inactive”; for `CC(C)CCCCCCc1ccc(OCCOCCO)cc1`: “inactive”; for `CCc1cc(C(C)(C)C)c(O)c(C(C)(C)C)c1`: “inactive”. In the case of `CC(=O)OCCCc1ccccc1`, the compound was called inactive.

Regarding `Clc1ccc(C(c2ccccc2Cl)C(Cl)Cl)cc1` (stereo unspecified), the compound was classed as inactive. The same measure, in the same setting: the same measure for `C=CC(C)(O)CCC=C(C)C` (stereo unspecified): “inactive”; for `Nc1c(Cl)cc(Cl)cc1[N+](=O)[O-]`: “inactive”. On the same count and under the same terms, the entry for `CCCOCCO` is “inactive”; for `CN(C)C(=S)SC(=S)N(C)C` it is “inactive”; for `CCCCCCCCCCCC(=O)OC[C@@H](O)[C@H]1OC[C@H](O)[C@H]1O` it is “inactive”.

On to `COC(=O)c1ccc(OC)cc1`, for which the outcome was inactive. Same read-out and setting: the entry for `COC(C)(C)CCO` is “inactive”. Still for that read-out and setting: the same measure for `CC(=O)O[C@@H]1CC2CCC1(C)C2(C)C` (stereo partly specified): “inactive”; for `C[C@H]1O[C@@H](O[C@H]2[C@@H](O)C[C@H](O[C@H]3[C@@H](O)C[C@H](O[C@H]4CC[C@@]5(C)[C@H](CC[C@@H]6[C@@H]5C[C@@H](O)[C@]5(C)[C@@H](C7=CC(=O)OC7)CC[C@]65O)C4)O[C@@H]3C)O[C@@H]2C)C[C@H](O)[C@@H]1O`: “inactive”; for `COCCOCCOCCO`: “inactive”.

On to `COc1ccc(COC(C)=O)cc1`, for which the compound was classed as inactive.

With `Cc1ccc(S(N)(=O)=O)cc1`, the result was inactive. Still for that read-out and setting: the same measure for `O=C(O)c1cc(C(=O)O)cc([N+](=O)[O-])c1`: “inactive”. The same measure, in the same setting: the entry for `CC(C)Nc1nc(N)nc(Cl)n1` is “inactive”; for `C[C@@H]1CCN(C(=O)[C@H](CCCN=C(N)N)NS(=O)(=O)c2cccc3c2NC[C@H](C)C3)[C@@H](C(=O)O)C1` it is “inactive”.

As for `CCCCCCCC/C=C\CCCCCCCC(=O)OCC`, the outcome was inactive.

For the compound `CCOC(=O)COC(=O)c1cc(Oc2ccc(C(F)(F)F)cc2Cl)ccc1[N+](=O)[O-]`, the outcome was inactive. The same measure, in the same setting: the same measure for `O=C(Nc1ccc2c(O)c(N=Nc3ccc(N=Nc4ccc(S(=O)(=O)O)cc4)cc3)c(S(=O)(=O)O)cc2c1)c1ccccc1`: “inactive”; for `Cc1ncc([N+](=O)[O-])n1CCO`: “inactive”. Still for that read-out and setting: the entry for `CCOc1ccc(NC(=O)CC(C)=O)cc1` is “inactive”; for `CC/C=C\CCOC(=O)CC` it is “inactive”.
